This assay has as its target Glucose transporter (Leishmania mexicana) (UniProt O61059). The experiment in a line: ST_JUDE_LEISH: Cytotoxicity at 2uM final concentration against transgenic Leishmania Mexicana promastigotes LmGT2 that are glucose transport deficient and complemented with the L. Mexicana glucose transporter 2. Activity is measured by DNA content using SYBR green in vitro. The format is functional.
Consider `CC(=O)Oc1c(C2CCN(CCCCNC(=O)c3ccc(-c4ccc(C#N)cc4)cc3)CC2)ccc2c1CCCC2`, for which the inhibition (usually the relative decrease from the control value, in per cent) was determined as 1.58%.

Take `CC(=O)Nc1ccc(CNCCc2ccc(NC(=O)c3cc(Cl)cc(Cl)c3)cc2)cc1`: the inhibition is -1.09%.

Take `CN1CCN(c2ccnc3ccc(NC(=O)Nc4ccc5c(c4)CCC5=O)cc23)CC1`: the inhibition turned out to be 5.45%.

For `CCN(CC)CCCC(C)Nc1c(-c2ccc(C)cc2)cnc2ccccc12` (stereo not given), the inhibition worked out at 8.1%.

On to `CCNc1cc(C(=O)N[C@@H](Cc2ccccc2)[C@H](O)CNC(C)(C)CC(C)(C)C)c(F)c(N2CCCCS2(=O)=O)c1`, for which the inhibition was -0.53%.

Regarding `O=C(NC1CC1)C1CCN(Cc2cc3ccccc3n2Cc2ccc(Cl)cc2)CC1`, the inhibition is -1.79%.

In the case of `CC1CCCN1Cc1cccc(-c2ccc(C(=O)NCCOc3ccccc3)s2)c1` (stereo not given), the inhibition came out at 25.7%.

Take `Cc1cccc2nc(-c3ccc(-c4cccc(CN5CCCC5CN)c4)cc3)[nH]c12` (stereo not given): the inhibition turned out to be 1.07%.

As for `CC(C)CNCc1cccc(-c2cccc(CNC3CCN(Cc4ccccc4)CC3)c2)c1`, the inhibition was found to be 1.83%.

Turning to `Cc1ccc(NC(=O)c2ccnc(N3CCN(c4ccncc4)CC3)c2)cc1F`, the inhibition was found to be 4.05%.

Turning to `C=CCc1cc(C2CCN(CCCCNC(=O)c3ccc(-c4ccc(C#N)cc4)cc3)CC2)c(OCC(N)=O)c2c1CCCC2`, the inhibition came out at 3.22%.

On to `CN1CCN(CCCN(Cc2csc(-c3ccc(CNCc4ccccc4)cc3)n2)S(=O)(=O)c2ccccc2)CC1`, for which the inhibition turned out to be 4.53%.

Regarding `Cc1cccc(-c2nc(Nc3ccncc3)c3ccc([N+](=O)[O-])cc3n2)n1`, the inhibition is 3.86%.

As for `CC(CCCCOCCc1ccccc1)NCC(O)c1cc(Cl)c(N)c(Cl)c1` (stereo not given), the inhibition is 2.18%.

Regarding `Cc1cc(N2CCCC2=O)ccc1-c1ccc(C(=O)N2CCC(Oc3cccc(Cl)c3)CC2)cc1`, the inhibition turned out to be 3.87%.

The record behind these values is ChEMBL document CHEMBL3433997, “St. Jude Leishmania screening dataset” (2016).
